# In PubChem BioAssay AID652208 (Broad Institute, 2013):
# Results with a measured potency or affinity are listed apart. Activity calls are given as the source filed them.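 Rule for the calls: active = Loss of cell signal with fitted half-effect dose at or below twice the top valid tested dose; inconclusive = Poor fit, or flat fit from -70 to -30 percent; inactive = Half-effect above limit, rising signal, or flat within 30 percent.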
# Assay: HEK293T cell cytotoxicity, dose response, cytotoxicity control for HIV Vif inhibitor project, cherry-picks (AID 652208);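 note: 0% = median neutral control wells and -100% = median staurosporine control wells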
# Settings: HEK293T viability, CellTiter-Glo luminescence, 24 h; series mostly up to 26 µM; activity change, negative = cytotoxicity: at the top concentration
row,Compound,"activity change, negative = cytotoxicity"
1,O=C(NNC(=O)c1cc2ccccc2oc1=O)c1ccccc1,6.51% (inactive)
2,COc1ccc2nc(N3C(=O)C(O)=C(C(=O)c4ccco4)C3c3ccccc3OC)sc2c1 (stereo not drawn),7.88% (inactive)
3,COc1ccc(CC(=O)OCC(=O)NCc2ccc(Cl)cc2)cc1,-9.68% (inactive)
4,CC(=O)Nc1cc(NC(=O)C2C3C=CC(C3)C2C(=O)O)ccc1Cl (stereo not drawn),-1.62% (inactive)
5,CCOC(=O)C1CCCN(C(=O)c2cc(S(=O)(=O)N(C)C)ccc2N2CCCC2)C1 (stereo not drawn),-14.7% (inactive)
6,COc1ccc(OC)c(/C=C/c2nc3ccccc3[nH]c2=O)c1,-29.7% (inactive)
7,COC(CNC(=O)C1CCN(C(=O)c2cc3oc(C)cc3n2Cc2c(F)cccc2Cl)CC1)OC,-8.63% (inactive)
8,COc1ccc(CNC(=O)COC(=O)c2cc(S(=O)(=O)N3CCOCC3)ccc2O)cc1OC,-4.34% (inactive)
9,O=C(CCc1ccccc1)Nc1ccccc1,5.54% (inactive)
10,Nc1nc(-c2ccc3ccccc3c2)cs1,4.51% (inactive)
11,Cc1ccc(C(=O)NC(CCc2ccccc2)C(=O)O)cc1 (stereo not drawn),5.87% (inactive)
12,COc1ccc(-c2nnc(SCC(=O)N3CCCc4ccccc43)o2)cc1OC,-13.4% (inactive)
13,Cc1ccc(C(=O)COC(=O)c2cc(=O)[nH]c3ccccc23)cc1C,0% (inactive)
14,Cc1ccc(Nc2nc(N)nc(CSc3nnc(-c4ccncc4)o3)n2)cc1,-4.38% (inactive)
15,COc1ccc(OC)c(/C(O)=C/C(=O)C(=O)Nc2cc(C)ccc2OC)c1,-1.12% (inactive)
16,COc1ccc(N=C2NC(=O)S/C2=C\c2ccc(N(C)C)cc2)cc1,-5.14% (inactive)
17,Cc1cc(S(=O)(=O)N2CCOCC2)ccc1OCC(=O)NCCN1CCOCC1,0.628% (inactive)
18,O=C(O)c1ccc(-c2nc(-c3cccc(C(F)(F)F)c3)cs2)cc1,-7.98% (inactive)
19,COc1ccccc1-c1cccc2nccn12,-5.37% (inactive)

row,Compound,"activity change, negative = cytotoxicity"
1,CSc1ccc(CN(C)CC(=O)NCCc2ccccc2)cc1,2.59% (inactive)
2,Cc1ccc(NC(=O)/C=C/C(=O)O)c(NC(=O)c2ccccc2)c1,3.16% (inactive)
3,COc1ccc(-c2coc3cc(O)ccc3c2=O)cc1,9.33% (inactive)
4,COc1cc(OC)cc(C(=O)NC(C(=O)Nc2ccc3c(c2)OCO3)C(C)C)c1 (stereo not drawn),3.67% (inactive)
5,O=C(Nc1nn[nH]n1)c1cc(-c2ccc(Cl)c(Cl)c2Cl)nc2ccccc12,6.49% (inactive)
6,CCN(CC)C(=O)c1cccc(NC(=O)C2=COCCO2)c1,-6.02% (inactive)
7,Cc1cc(C)c(S(=O)(=O)N2CCN(S(=O)(=O)N3CCOCC3)CC2)c(C)c1,2.67% (inactive)
8,CCOC(=O)C1CCCN(CC(=O)Nc2c(C(=O)OC)[nH]c3ccc(Cl)cc23)C1 (stereo not drawn),-13.6% (inactive)
9,CCCCOc1ncnc2c1[nH]c1ccccc12,-16.2% (inactive)
10,CC(=O)Nc1ccc(-c2ccnc3c2CC(C(=O)NCc2ccccc2)O3)cc1 (stereo not drawn),-9.05% (inactive)
11,CCCCN1C(=O)/C(=C/C=C2\Oc3ccccc3N2CC)SC1=S,-20.3% (inactive)
12,CN(C)C(=O)c1cc(Br)ccc1Cl,10.3% (inactive)
13,Cc1c(NC(=O)CC(O)(C(F)(F)F)C(F)(F)F)c(=O)n(-c2ccccc2)n1C,4.2% (inactive)
14,O=C1c2ccccc2C(Nc2ccc(S(=O)(=O)N3CCOCC3)cc2)N1c1ccccn1 (stereo not drawn),-4.6% (inactive)
15,Cc1cc(/C=C2\NC(=S)N(C)C2=O)ccc1N1CCCC1,3.57% (inactive)
16,COc1cc(NC(=O)c2ccc(C)cc2C)ccc1NC(=O)c1cccs1,-17.1% (inactive)
17,Cc1cccc2cc(CN(CC3CCCO3)C(=O)NC3CCCCC3)c(=O)[nH]c12 (stereo not drawn),6.93% (inactive)
18,COc1ccc(-c2nc(-c3ccccn3)nc(N3CCN(C)CC3)c2C#N)cc1,-3.84% (inactive)
19,COc1cccc(N2CCN(S(=O)(=O)c3cc4c(cc3C)N(C)CCO4)CC2)c1,-2.23% (inactive)
